Assay outcomes from PubChem BioAssay.
Sampled rows, rich in hits. Any-hit rate of the full collection: about 3.8%.
GLS inh – qHTS for Inhibitors of Glutaminase (GLS); Glutaminase kidney isoform, mitochondrial (Homo sapiens), O94925; GLS enzymatic activity, qHTS titration; Potency, µM (doses to about 45.5 µM), without a hit: at the top dose activity change, negative = inhibition, actives largely listed as inhibitors; hit rate 0.21% among 410,000; AID 624170, 2012
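Read-out is an Amplex red fluorescence increase coupled through glutamate oxidase and HRP, measured before and after 30 min room-temperature incubation. hKGA is in 45 mM KH2PO4 (pH 8.2) with 0.02% Tween-20; glutamine added as 1mM solution.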
VDR inhibitor – Inhibitors of the vitamin D receptor (VDR): qHTS; VDR-SRC2-3 peptide fluorescence polarization, 2 h; AID 504847, 2011; hit rate 0.93% among 400,000; Vitamin D3 receptor (Homo sapiens), P11473; Potency, µM, for the others: max response, negative = inhibition, actives largely listed as inhibitors
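The screen uses fluorescence polarization to detect compounds that interfere with recruitment of the SRC2-3 coactivator peptide to VDR; plates are read after 2 h at room temperature.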
GCN5L2 inh – qHTS Assay for Inhibitors of GCN5L2; Histone acetyltransferase KAT2A (Homo sapiens), Q92830; GCN5L2 HAT assay, ThioGlo1 CoA-SH fluorescence; Potency, µM (doses to about 58.9 µM), without a hit: at the top dose activity change, negative = inhibition, usual class: inhibitors; hit rate 0.21% among 390,000
Target sequence (Q92830 whole entry, looked up): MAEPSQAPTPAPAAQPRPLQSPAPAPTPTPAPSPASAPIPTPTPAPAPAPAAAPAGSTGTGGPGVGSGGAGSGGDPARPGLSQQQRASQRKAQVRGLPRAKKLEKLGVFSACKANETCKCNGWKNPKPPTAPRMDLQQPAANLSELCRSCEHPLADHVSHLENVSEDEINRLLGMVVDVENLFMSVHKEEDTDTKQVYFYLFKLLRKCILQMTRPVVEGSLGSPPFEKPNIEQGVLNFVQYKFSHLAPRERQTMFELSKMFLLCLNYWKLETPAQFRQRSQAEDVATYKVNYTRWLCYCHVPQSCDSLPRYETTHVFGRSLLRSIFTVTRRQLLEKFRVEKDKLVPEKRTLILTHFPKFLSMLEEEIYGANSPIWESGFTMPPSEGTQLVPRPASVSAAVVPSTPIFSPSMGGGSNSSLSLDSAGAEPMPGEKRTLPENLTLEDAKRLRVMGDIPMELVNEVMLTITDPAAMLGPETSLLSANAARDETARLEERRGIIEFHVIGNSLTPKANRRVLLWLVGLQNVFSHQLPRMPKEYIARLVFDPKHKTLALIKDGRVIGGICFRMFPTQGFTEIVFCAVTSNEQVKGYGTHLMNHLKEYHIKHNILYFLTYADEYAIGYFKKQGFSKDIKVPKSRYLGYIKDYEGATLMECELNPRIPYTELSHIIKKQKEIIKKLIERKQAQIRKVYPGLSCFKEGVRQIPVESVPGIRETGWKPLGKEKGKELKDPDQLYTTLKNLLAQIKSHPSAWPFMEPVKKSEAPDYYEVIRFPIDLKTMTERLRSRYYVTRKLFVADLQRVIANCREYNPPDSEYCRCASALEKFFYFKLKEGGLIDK
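GCN5L2 (20nM final) in 50mM HEPES, 0.1mM EDTA pH 7.5, 0.01% Tween-20 was preincubated 15 min at room temperature with compound, then given ThioGlo1 (50uM), H3(1-25) peptide (75uM) and acetyl-CoA (70uM); CoA-thiol fluorescence (Ex340/Em540) was read at 0 and 20 min.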
TrxR1 substrate – qHTS Assay for Substrates of Mammalian Selenoprotein Thioredoxin Reductase 1 (TrxR1): qHTS; purified TrxR1 substrate turnover, NADPH consumption readout; Potency, µM (top dose mostly 114 µM), for the others: top-dose activity change, negative = substrate turnover; hit rate 0.01% among 390,000; AID 588456, 2011; note: nearly all actives have a fitted effect of over 50% in size
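Rat TrxR1, dispensed at 90 nM, was prereduced with 400 uM NADPH (final) for 5 min at ~22 deg C, then incubated with compound 15 min before 400 uM selenite. A first-read NADPH fluorescence drop versus no-compound background flagged substrates.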
rTrxR1 inhibitor – qHTS Assay for Inhibitors of Mammalian Selenoprotein Thioredoxin Reductase 1 (TrxR1): qHTS | Thioredoxin reductase 1, cytoplasmic (Rattus norvegicus), O89049 | recombinant rTrxR1, NADPH fluorescence consumption, selenite substrate | Potency, µM (series often up to 114 µM), for the others: top-dose activity change, negative = inhibition, hits mostly inhibitors | hit rate 1% among 390,000 | AID 588453, 2011; note: nearly all actives have a fitted effect of over 65% in size
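Rat TrxR1 (90 nM in the dispensed reagent) was pre-reduced with 400 uM NADPH for 5 min at room temperature, then incubated with compound for 15 min. After 400 uM selenite was added, NADPH fluorescence (Ex 340/Em 450 nm) was followed for 8 min.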
Sfp PPTase inh – qHTS Assay for Inhibitors of Bacillus subtilis Sfp phosphopantetheinyl transferase (PPTase). Biochemical Sfp PPTase activity, qHTS. hit rate 3.5% among 310,000. Potency, µM, for inactives: largest response in the series, negative = inhibition, hits mostly inhibitors;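 note: the enzyme is Sfp with the accession as filed and its product quenches rhodamine fluorescence; 0% = enzyme reaction without inhibitor and -100% = no enzyme wells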
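Step 1, compound plus 15 nM Sfp-PPTase, 15 min, room temperature. Step 2, add rhodamine-CoA (5 uM) and BHQ-2-YbbR (12.5 uM). Step 3, read 525/598 nm fluorescence at 0 and 30 min.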
Active calls of the source: *; u = inconclusive; x = no result shown; ! = repeats disagree; [ ] = dose if it differs, or a comment. Calls come from the whole dose curve; as a rule, active = well fitted curve in the direction sought with a large enough effect; inconclusive = small, poorly fitted or top-dose-only effect, or another doubt; inactive = no such curve, though single readings can be large; an effect the other way counts as inactive or inconclusive. Unless noted, % is set by controls: 0 for no effect and ±100 for the full control effect; potency is the fitted concentration of half-maximal effect.

SMILES	GLS inh	VDR inhibitor	GCN5L2 inh	TrxR1 substrate	rTrxR1 inhibitor	Sfp PPTase inh
Cc1oc(-c2cccs2)cc1C(=O)N1CCC(C)(C(=O)NS(=O)(=O)C2CC2)C1 (configuration not stated)	5%	x	x	x	x	x
CS(=O)(=O)c1ccc2c(c1)sc1nc(=O)c(/C=C3/C=CC(=O)C(O)=C3)c(N)n12	-8%	19%	u	-17%	u	32µM*
O=C(O)/C(=C\c1cn(-c2ccccc2)nc1-c1cccnc1)NC(=O)c1ccccc1	3%	0%	-3%	3%	9%	26%
O=C1N=C(N2CCCCC2)SC1=C1CCCCC1	-7%	11%	-12%	-9%	-11%	-3%
COc1ccccc1NC(=S)NC(=O)c1ccc(-c2ccc(Cl)cc2)o1	20%	7%	-1%	8%	-13%	18µM*
COc1ccc(OC)c(/C(C)=N/Nc2ccc(C(=O)O)cc2)c1	8%	14%	-1%	-11%	3%	-5%
CCn1ncc(NC(=S)Nc2ccc3c(c2)OCO3)c1C(N)=O	2%	4%	-4%	-15%	-32%	56µM*
CC(C)(C)C(=O)CC(=O)Nc1ccc(Cl)c(N)c1	2%	3%	-2%	-2%[57.1 µM]	6%	11%
CCOC(=O)c1cc(-c2ccc(F)cc2)n(CC(=O)N2CCCC2)c1C	-11%	-4%	u	-7%	2%[57.1 µM]	6%
C/C(=N/Nc1ccc(C(=O)O)cc1)c1ccc(O)c(O)c1O	3%	5%	1%	u	-32%	40µM*
CN(C(=S)NC(=O)c1ccc(Cl)cc1)C1CCCCC1	-12%	-29%	-30%	3%	-18%	50µM*
Cc1cc(=O)oc2cc(OCC(=O)OCC(=O)NC(=O)NC(C)C)ccc12	0%	-13%	-6%	4%	6%	15%
COc1ccccc1NC(=O)C1=C(C)NC(=O)NC1c1ccccc1[N+](=O)[O-] (configuration not stated)	-1%	x	-16%	12%[57.1 µM]	31%[57.1 µM]	3.5µM*
COc1ccc(-n2cc(-c3ccc(Br)cc3)[nH]c2=S)cc1	-5%	-9%	-8%	-5%[57.1 µM]	21%[57.1 µM]	-1%
COc1cccc(-c2ncc3ccccn23)c1	5%	-8%	-10%	58%	-2%	-8%
COc1ccc(-n2c(=S)[nH]c3ccccc32)cc1	6%	7%	-6%	-1%	-12%	45µM*
CCOC(=O)C(Sc1ncn[nH]1)c1ccccc1 (configuration not stated)	6%	-4%	4%	-11%	-11%	16%
COC(=O)CN1C(=O)S/C(=C/c2cc(C)n(C)c2C)C1=O	2%	-20%	-25%	3%[57.1 µM]	-21%[57.1 µM]	12%
Cc1[nH][nH]c(=O)c1C(c1ccc(-c2ccc(Cl)cc2Cl)o1)c1c(C)[nH][nH]c1=O	x	x	-1%	x	x	50µM*
Cc1ccc(OCCNC(=O)/C=C/c2ccco2)cc1C	-5%	u	-20%	4%	11µM*	10µM*
O=C(O)c1ccccc1NC(c1ccccc1)c1ccc2cccnc2c1O (configuration not stated)	-13%	35µM*	x	10%[11.4 µM]	u	x
COc1ccc(CN2CCN(c3ncnc4sc5c(c34)CC(C)CC5)CC2)cc1F (configuration not stated)	-2%	1%	-8%	1%	-8%	x
CCCc1cc(=O)[nH]c(SCC(=O)NN(c2ccccc2)c2ccccc2)n1	47%	20%	-8%	9%[57.1 µM]	28%[57.1 µM]	16%
COc1cccc(OC)c1OCc1cc(C2C3CCCC=C3C(C#N)=C(N)C2(C#N)C#N)c(C)cc1C (configuration not stated)	16%	u	-11%	-3%[57.1 µM]	u	56µM*
